Mcl-1 Bim block: disrupts Bim peptide binding to human Mcl-1 | Q07820 | Bead-based flow cytometry, Bim peptide-Mcl-1 binding | inhibition, % at 10 µM | 190,000 tested, 0.1% active | AID 1009; in the data active = inhibition above about 40%;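 also: 0% = no compound tracer wells and 100% = peptide blocker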
Target sequence (Q07820 whole entry, looked up): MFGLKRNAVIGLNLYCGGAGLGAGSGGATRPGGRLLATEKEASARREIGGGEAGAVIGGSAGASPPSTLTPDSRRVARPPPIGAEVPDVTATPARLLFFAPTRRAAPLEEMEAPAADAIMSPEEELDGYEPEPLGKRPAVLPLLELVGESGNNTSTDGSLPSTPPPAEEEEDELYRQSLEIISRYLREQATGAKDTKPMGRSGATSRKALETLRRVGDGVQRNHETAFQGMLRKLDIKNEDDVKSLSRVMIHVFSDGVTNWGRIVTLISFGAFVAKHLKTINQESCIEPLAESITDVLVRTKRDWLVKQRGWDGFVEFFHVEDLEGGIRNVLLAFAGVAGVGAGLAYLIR
TNF death inh: inhibitors of TNF-alpha induced necroptosis in Jurkat FADD-/- cells | 220,000 tested, 0.068% active | Jurkat FADD-/- TNF necroptosis rescue, ATP luminescence, 24 h; 0 = TNF only, 100 = no-TNF cells | AID 463075 | activation (protection from cell death), % at 10 µM;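 active = activation, meaning protection from cell death, of at least 50% relative to plate controls; inactive = activation below 50%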;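 also: necroptosis triggered by 40 ng/mL TNF-alpha added together with compound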
Mcl1 Bid PPI: disrupts binding of human Mcl-1 to Bid peptide; TR-FRET Mcl-1/Bid-Dy647 peptide binding, 1536-well; 220,000 tested, 0.97% active; AID 1021; inhibition, % at 21.7 µM;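 active = compounds that cut the binding signal by more than half at the single screening dose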;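 also: His-tagged Mcl-1 with europium anti-His antibody binding Bid BH3 peptide; 0% = Mcl-1 plus peptide wells and 100% = peptide-only wells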
MCL1 BIM primary: MCL1-BIM-BH3 interaction inhibition (human) | Q07820 | inhibition, % at 10.9 µM | 320,000 tested, 0.68% active | GST-MCL1 / FITC-Bim-BH3 fluorescence polarization;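 active = inhibition above the mean inhibition of all tested compounds plus 3 SD, set per campaign, cut at about 40% in these data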;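 also: 0% = DMSO wells and 100% = unlabeled Bim-BH3 peptide control; higher means more loss of mP so more displacement of Bim peptide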
zVAD death inh: blocks zVAD induced death of L929 cells; L929 zVAD necroptosis rescue, ATP luminescence, 24 h; with zVAD 60 µM; viability rescue, % at 10 µM; 220,000 tested, 0.38% active;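 active = activation, scaled between plate controls, above about 75%, limit read from the data; inactive = activation under that limit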;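 also: 0% = zVAD with DMSO and 100% = DMSO alone without zVAD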
Mcl1 Noxa PPI: Mcl-1/Noxa interaction inhibition. Q07820. TR-FRET Mcl-1/Noxa peptide binding, 2 h. inhibition, % at 21.7 µM. 220,000 tested, 1.5% active;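 active = compounds that cut the protein-peptide binding signal by more than 50% relative to plate controls in a single-dose test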;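 also: His-tagged Mcl-1 with rhodamine Noxa BH3 peptide and terbium anti-His antibody; 0% = Mcl-1 plus Noxa peptide wells and 100% = peptide-only wells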
Starred values were filed as active, the others as inactive; · = no result shown. Hits are enriched below; roughly 2.4% of the tested compounds scored in any of these assays.

SMILES	Mcl-1 Bim block	TNF death inh	Mcl1 Bid PPI	MCL1 BIM primary	zVAD death inh	Mcl1 Noxa PPI
O=C(COC(=O)C1CC(=O)N(Cc2ccco2)C1)c1ccc(OC(=O)c2ccco2)cc1 (stereo not drawn)	-4.0	-2.2	-8.8	26.2	0.1	55.5*
CCOC(=O)c1nn(-c2ccc(OC)cc2)c(=O)c2c(N)scc12	-4.0	-3.2	-3.8	3.9	0.1	28.9
O=C1/C(=C/c2ccc(O)c([N+](=O)[O-])c2)SC(=S)N1Cc1ccccc1	-2.0	-3.9	13.4	-9.1	-0.5	56.4*
CC(=O)N(CC1CCCO1)c1nnc(-c2cnccn2)s1 (stereo not drawn)	2.0	75.7*	-14.3	-3.5	0.3	0.3
O=C(Nc1ccccc1[N+](=O)[O-])C1=C(O)CCn2c1nc1ccccc12	6.0	0.8	24.0	16.8	0.3	71.8*
Cc1ccc(NC2=C(Cl)C(=O)c3ccccc3C2=O)cc1	23.0	-13.4	-2.7	0.6	0.1	19.8
COCCn1c(N)c(C(=S)NC(=O)c2cccs2)c(=O)[nH]c1=O	·	-1.7	-6.3	7.5	1.6	70.1*
O=C(NC1CCCCCC1)C(=S)NC1CCCCC1	-7.0	-0.2	-16.2	5.2	1.6	15.8
COc1ccc(-c2csc(Nc3ccc(S(=O)(=O)Nc4cc(C)on4)cc3)n2)cc1C	0.0	0.1	-30.1	-4.3	-0.6	51.1*
O=C(O)/C=C/c1cccc(OCc2ccccc2)c1	0.0	0.6	4.3	0.4	7.1	11.9
CC(C)C(C(=O)O)N1C(=O)/C(=C/c2cccn2C)SC1=S (stereo not drawn)	-1.0	2.8	-28.1	-164.5	0.8	38.9
O=c1c2c3nc4ccccc4nc3n(Cc3ccccc3)c2ncn1Cc1ccco1	4.0	-9.5	1.8	·	-0.6	73.3*
Cc1nnc2ccc(-c3ccc(NS(C)(=O)=O)cc3)nn12	3.0	-1.3	-28.4	4.7	0.5	8.8
Cc1ccc(C(=O)OCC(=O)NNC(=O)COc2ccc(Cl)cc2)c(O)c1	·	·	·	7.7	·	·
CN(CCO)c1nc(N)c2c(N)nc3c(c2c1C#N)CC(=O)N3C1CCCC1	3.0	0.3	-22.7	37.9	0.2	46.2
CN(C)c1ccc2c3c(cccc13)C(=O)N(c1ccccc1)C2=O	-2.0	-0.9	-13.9	77.0*	0.7	0.6
COc1ccc(C(=O)NCC(=O)N/N=C/c2ccc(C)o2)cc1OC	·	·	·	4.8	·	·
CCOC(=O)c1ccc(NC(=O)C2(c3ccc(OC)cc3)CCOCC2)cc1	1.0	-0.1	-4.9	2.2	-0.2	0.9
COc1cc(/C=C2/SC(=S)N(Cc3ccccc3)C2=O)cc(Cl)c1O	·	·	·	9.1	·	·
CC(C)NC(=O)C1CCCN(S(=O)(=O)c2ccc(-n3cnnn3)cc2)C1 (stereo not drawn)	-2.0	-0.2	98.3*	4.6	0.5	-12.2
O=C(COC(=O)c1cnccn1)Nc1ccc2c(c1)OCO2	0.0	-1.9	-1.0	-4.3	0.1	62.2*
Cc1csc(NC(=O)C(Cc2ccccc2)n2cccc2)n1 (stereo not drawn)	-1.0	-2.4	-17.9	1.8	0.8	14.0
O=C(CSCc1ccc(Cl)cc1)Nc1ccc(-c2nnc(-c3ccccc3)o2)cc1	-6.0	1.6	59.3*	0.4	1.0	30.1
CCS(=O)(=O)N1Cc2ccccc2CC1C(=O)OCC(=O)N(C(C)C)C(C)C (stereo not drawn)	0.0	0.0	-25.5	2.7	2.4	69.6*
C=CCN1CC2(c3ccccc3)CN(CC=C)CC(c3ccccc3)(C1)C2=O	0.0	-0.3	-45.7	-5.4	0.4	-6.5
SMILES	Mcl-1 Bim block	TNF death inh	Mcl1 Bid PPI	MCL1 BIM primary	zVAD death inh	Mcl1 Noxa PPI
Cc1ccc(NC(=O)CN2C(=O)S/C(=C\c3ccc(-c4cccc(C(=O)O)c4C)o3)C2=O)cc1C	4.0	2.6	-75.8	·	50.6	78.8*
OC(CNCC(c1ccco1)N1CCCCC1)c1ccccc1 (stereo not drawn)	1.0	-2.5	63.0*	0.1	0.2	20.7
CCCCCCOC(=O)C(C#N)c1nc2ccccc2nc1N1CCN(C)CC1 (stereo not drawn)	-1.0	-0.2	-14.3	17.7	1.6	52.6*
CC1(C)C(=O)Nc2ccccc2N1C(=O)COc1ccc(S(=O)(=O)N2CCOCC2)cc1Cl	-5.0	-2.1	-19.2	9.2	-0.2	55.8*
O=C(c1c[nH]c2ccc(S(=O)(=O)N3CCOCC3)cc2c1=O)N1CCCC1	-3.0	-0.4	-12.3	1.6	0.1	19.9
CCN(c1ccc(NC(=O)COC(=O)c2ccc(C)c(S(=O)(=O)N3CCOCC3)c2)cc1)C(C)C	-6.0	0.7	24.1	3.8	-0.6	74.5*
CCOc1ccc(C(=O)C[n+]2cccc3cc(C)ccc32)cc1	·	·	·	45.5*	·	·
CN(C)CCCNc1oc(-c2ccccc2)nc1C#N	-2.0	2.3	-20.3	4.6	1.6	53.3*
